“And” between values parts separate entries of the source, which are not always exact repeats. Identical values can stand only once. Among all 16,000 compounds or so, about 4,000 (25%) were called active. Not shown: some 26% with an inconclusive outcome. The call rests on the fitted dose curve; in most records, active means well fitted curve in the direction sought with a large enough effect; inconclusive means small, poorly fitted or top-dose-only effect, or effect the other way; inactive means no such curve, though single readings can be large or run the other way. These entries were drawn from the full list.
On the % scale 0 is the no-effect control and ±100 the full control effect.

The target of this experiment is Cytochrome P450 2C9 (Homo sapiens) (UniProt P11712). As to the kind of experiment: Cytochrome panel assay with activity outcomes. Particulars: recombinant CYP, pro-luciferin dealkylation, luminescence, p450-cyp2c9; series mostly up to 57.1 µM.
Sequence of Cytochrome P450 2C9 (Homo sapiens) (P11712 whole entry, looked up): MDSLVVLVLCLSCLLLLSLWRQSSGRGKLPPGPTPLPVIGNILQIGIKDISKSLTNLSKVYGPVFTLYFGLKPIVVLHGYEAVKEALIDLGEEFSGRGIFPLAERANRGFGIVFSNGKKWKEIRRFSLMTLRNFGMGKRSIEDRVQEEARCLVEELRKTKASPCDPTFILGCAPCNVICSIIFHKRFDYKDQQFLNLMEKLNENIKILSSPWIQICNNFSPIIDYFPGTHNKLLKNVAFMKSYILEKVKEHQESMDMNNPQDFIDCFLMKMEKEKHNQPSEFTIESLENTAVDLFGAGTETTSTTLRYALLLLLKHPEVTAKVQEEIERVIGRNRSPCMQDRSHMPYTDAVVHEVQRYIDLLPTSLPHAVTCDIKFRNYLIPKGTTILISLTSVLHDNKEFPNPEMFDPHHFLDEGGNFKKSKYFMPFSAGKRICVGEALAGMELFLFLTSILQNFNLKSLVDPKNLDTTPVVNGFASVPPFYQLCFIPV
With `O=c1[nH]c2cc([N+](=O)[O-])c([N+](=O)[O-])cc2[nH]c1=O`, the AC50 (usually the concentration at which the activity in the assay is half-maximal) is “inactive”. Turning to `C[C@H](c1ccccc1)N1C(=O)[C@H]2[C@@H]3[C@H](O)[C@H](O)CC(=O)[C@H]3CC[C@H]2C1=O`, the activity, negative = inhibition was 20% [at 11.4 µM] (inactive).

For the molecule `C[C@](O)(C(=O)Nc1ccc(S(=O)(=O)c2ccccc2)cc1)C(F)(F)F`, the AC50 entry was “inactive”. For the molecule `CN1CCC(=C2c3ccccc3C=Cc3ccccc32)CC1`, the AC50 entry is “inactive”. As to `COc1ccc(CNc2ncncc2-c2cccc(NS(C)(=O)=O)c2)c(OC)c1`, the activity, negative = inhibition is -18.5% [at 2.29 µM] (inactive). Take `O=C(O)CN(CCN(CC(=O)O)CC(=O)O)CCN(CC(=O)O)CC(=O)O`: the AC50 entry is “inactive”. `CC(C)C[C@H](NC(=O)[C@@H](O)[C@H](N)Cc1ccccc1)C(=O)O`: the AC50 entry was “inactive”. As for `O=C1Oc2ccccc2C(=O)/C1=C\N1C(=O)N/C(=C\c2ccccc2O)C1=O`, the AC50 was 1 µM (active). Turning to `Cc1ccccc1-c1nc(NCc2cccnc2)c2ccccc2n1`, the activity, negative = inhibition was 9.82% [at 2.29 µM] (inactive). For `CO/N=C(/CNC(=O)c1cccc(Cl)c1)c1ccc(Cl)cc1`, the AC50 was 3.55 µM (active).

On to `CCCC[C@@H]1C[C@H]1C(NC(=O)c1ccco1)c1ccc(C(=O)OC)cc1` (some centres undefined), for which the AC50 is 0.794 µM (active). On the same count and under the same terms, the value for `O=C(Nc1cccc(-c2nc3ncccc3o2)c1)c1sc2cc(Cl)ccc2c1Cl` was “inactive”. On to `Cc1cc([N+](=O)[O-])nn1CC(=O)NNC(=S)Nc1ccc(F)cc1`, for which the AC50 entry is “inactive”. Regarding `O=C(c1cccc(F)c1)N1CCC2(CCCN(c3ncccn3)C2)CC1`, the AC50 is 15.8 µM (active).

For the molecule `COc1cccc(Cn2c(=O)c(-c3cccs3)nc3cnc(N4CCNCC4)nc32)c1`, the AC50 is 12.6 µM (active).

With `CCC(Sc1ncccc1C(=O)O)C(=O)N1CCOCC1` (centres undefined), the AC50 result was “inactive”. Same read-out and setting: the figure for `CCCC[C@@H]1C[C@H]1C(NC(=O)c1ccccc1)c1ccccc1` (some centres undefined) is 7.94 µM (active).

Regarding `CCOc1ccc(C2C(C(=O)O)c3ccccc3C(=O)N2CCN2CCOCC2)cc1` (centres undefined), the AC50 result is “inactive”. On to `Cc1nnc(-c2cnn(-c3ccccc3)c2N)n1Cc1ccc(F)cc1`, for which the AC50 is 15.8 µM (active). On to `CCN(CC)S(=O)(=O)c1ccc(OC)c(NC(=O)CSc2ccccc2)c1`, for which the AC50 was 2.51 µM (active).

As to `CC(C)[C@@H]1[C@H]2CC[C@H](C2)[C@H]1N`, the AC50 result was “inactive”. Take `C[C@H](Nc1ncnc2sc3c(c12)CCC3)C(=O)O`: the AC50 entry is “inactive”. For `CC(C)(C)c1onc(OCP(=O)(O)O)c1C[C@@H](N)C(=O)O`, the AC50 result was “inactive”. Regarding `Cc1cccc(CNc2ncnc3ccc(-c4ccc5c(c4)OCO5)cc23)c1`, the AC50 is 0.316 µM (active). Consider `CCn1c2ccccc2c2cc(N=C3SC(CC(=O)Nc4ccccc4OC)C(=O)N3C)ccc21` (centres undefined), for which the AC50 is 0.891 µM (active).

For `CO[C@@H]1COC(=O)[C@H]2CCCN2C(=O)[C@@H](C)COC(=O)[C@H](COCc2ccccc2)NC(=O)C/C=C\[C@H]1C`, the activity, negative = inhibition was 10.5% [at 11.4 µM] (inactive). Regarding `COCCNC(=O)c1onc(CSc2ccc(Cl)cc2)c1C(=O)O`, the AC50 is 5.01 µM (active).

As for `COc1ccc(-c2noc(C3CCCN(C(=O)c4ccccc4OC)C3)n2)cc1OC` (centres undefined), the AC50 was 11.2 µM (active). `O=C(O)c1nnsc1-c1csnn1`: the activity, negative = inhibition was -13.9% [at 11.4 µM] (inactive). For the molecule `CC(C)Oc1ccc(C(=O)Nc2ccc(NC(=O)c3ccco3)c(Cl)c2)cc1`, the AC50 is 14.1 µM (active). Take `O=C(O)CCC(=O)Nc1ccc(C(=O)N2CCCCC2)cc1`: the AC50 result was “inactive”.

For the molecule `CCn1c2ccc(Cl)cc2c2nc3ccccc3nc21`, the AC50 is 10 µM (active).

As to `CCn1c(SCC(=O)Nc2ccc3c(c2)OCCO3)nc2c(c1=O)SC(C)C2` (centres undefined), the AC50 was 2 µM (active).

On to `CCN1C(=O)[C@H]2[C@H]3[C@H](O)[C@H](O)C/C(=N/OC[C@@H](O)COCc4ccco4)[C@@H]3CC[C@@H]2C1=O`, for which the activity, negative = inhibition was 21.5% [at 11.4 µM] (inactive) and 18.6% [at 11.4 µM] (inactive).

Regarding `CC(C)=C1C(=O)C(c2ccccc2)=C2CN3C(=O)N(CCc4ccccc4)C(=O)[C@]3(Cc3ccccc3)[C@H]21`, the AC50 is 10 µM (active). Regarding `CO[C@@H]1COC(=O)[C@H](CCSC)NC(=O)C/C=C\[C@@H](C)COC(=O)[C@@H]2CCCN2C(=O)C/C=C\[C@H]1C`, the activity, negative = inhibition is 13.2% [at 11.4 µM] (inactive). As for `O=C(c1cnccn1)N1CCC2(CC1)CN(Cc1cc(C(F)(F)F)cc(C(F)(F)F)c1)C2`, the AC50 result was “inactive”. As to `COC(=O)c1ccccc1NC(=O)CSc1nnc(C(CO)NC(=O)c2ccccc2Cl)n1C` (centres undefined), the AC50 entry is “inactive”. For the molecule `Nc1ncnc2c1nc(Sc1ccc(Cl)cc1)n2[C@@H]1O[C@H]2COP(=O)(O)O[C@@H]2[C@H]1O`, the AC50 result was “inactive”.

As to `COc1ccccc1N1CCN(CCN2C(=O)c3ccccc3C(C)(C)C2=O)CC1`, the AC50 result was “inactive”. Still for that read-out and setting: the entry for `CC(C(=O)Nc1cccnc1)N1C(=O)C2C3C=CC(C3)C2C1=O` (centres undefined) is “inactive”.

Consider `N[C@@](CC(=O)O)(Cc1ccccc1)C(=O)O`, for which the activity, negative = inhibition is -1.82% [at 11.4 µM] (inactive). Regarding `CC(NC(=O)OCc1ccccc1)C(=O)NCC1CCCO1` (centres undefined), the AC50 result was “inactive”. Turning to `CS(=O)(=O)Nc1cccc(-c2nc(N3CCOCC3)c3ccccc3n2)c1`, the activity, negative = inhibition was -0.621% [at 2.29 µM] (inactive).

Consider `CCn1c(-c2nonc2NC(=O)c2ccccc2)nc2ccccc21`, for which the concentration at half-maximal activity (AC50) was 0.501 µM (active).

Turning to `CCN(c1ccccc1)S(=O)(=O)c1ccc(NC(=S)NC(=O)c2cccs2)cc1`, the AC50 was 1 µM (active). `C/C(CCN1CCCCc2nc(C)c(C)cc21)=N\O[C@@H](C)c1cc(-c2c(C)cc(C)cc2C)no1`: the concentration at half-maximal activity (AC50) is 2.51 µM (active). For the molecule `FC(F)(F)c1nc2nc(Cl)c(Cl)nc2n1CCCN1CCOCC1`, the AC50 was 2.51 µM (active). For the molecule `C/C(CCN1CCCc2nc(C)c(C)cc21)=N\O[C@@H](C)CN1CCCCc2nc(C)c(C)cc21`, the activity, negative = inhibition was -3.15% [at 11.4 µM] (inactive). As to `CC(=O)OC1CCC(OC(C)=O)c2c1n([O-])c(C)c(C)[n+]2=O` (centres undefined), the AC50 entry was “inactive”. Still for that read-out and setting: the value for `Nc1nonc1-c1noc(CCCN2C(=O)c3ccccc3C2=O)n1` was “inactive”; that for `CCCCN1CCCC[C@H]1C(=O)Nc1c(C)cccc1C` was “inactive”; that for `O=C(CSc1ccc(Cl)cc1)Nc1cccc(-c2nc3ncccc3o2)c1` was 3.16 µM (active). Turning to `CC(=O)N1CCC2(CCCN(Cc3nccs3)C2)CC1`, the AC50 entry was “inactive”. Same read-out and setting: the value for `COC(=O)[C@@]1(Cc2ccc(F)cc2)[C@H]2c3cc(C(=O)N4CCCC4)n(Cc4ccccc4)c3C[C@H]2CN1C(=O)c1ccccc1` was 3.98 µM (active). For the molecule `Cc1cnn(-c2cc(N/N=C/c3ccccc3)ncn2)c1`, the AC50 entry was “inactive”.

`C=CCNC(=O)/C(=C\C=C\c1ccccc1)NC(=O)c1ccc(OCCCC)cc1`: the AC50 is 12.6 µM (active). For `CC(N)=O`, the AC50 entry was “inactive”. Take `COc1ccc(CCN2CC34C=CC(O3)C(C(=O)NCc3ccccc3)C4C2=O)cc1OC` (centres undefined): the AC50 entry was “inactive”. Turning to `N[C@H](CCCC(=O)O)C(=O)O`, the AC50 result was “inactive”. On to `CC#C[C@@]1(O)CC[C@H]2[C@@H]3CCC4=CC(=O)CCC4=C3[C@H](c3ccc(N(C)C)cc3)C[C@]21C`, for which the AC50 was 3.98 µM (active).

For the molecule `CCc1c(O)c2c(c(O)c1C(C)=O)C(=O)c1c(cc(O)c(C(=O)O)c1C(=O)O)C2=O`, the activity, negative = inhibition was -13.4% [at 11.4 µM] (inactive). For `O=S(=O)(C[C@H](O)C(Cl)(Cl)Cl)NNc1ccccc1`, the activity, negative = inhibition is -2.23% [at 11.4 µM] (inactive). On to `CCCN(CCC)C(=S)NC(=O)c1ccc(Cl)cc1Cl`, for which the AC50 is 3.55 µM (active). For the molecule `O=c1cnc2cnc(Oc3ccccc3)nc2n1CCc1ccccc1`, the AC50 is 3.16 µM (active). Turning to `CS(=O)(=O)N1CCC[C@@]2(CCN(c3ncccn3)C2)C1`, the AC50 entry is “inactive”. Consider `c1nc(NC2CCNCC2)c2cc(-c3ccoc3)ccc2n1`, for which the activity, negative = inhibition was -8.97% [at 2.29 µM] (inactive).

On to `Nc1nc(-c2cccnc2)cc(-c2cc(-c3cccnc3)nc(N)n2)n1`, for which the activity, negative = inhibition is -11.2% [at 11.4 µM] (inactive). For the molecule `O=C1C2=CC[C@H]3C(=O)N(c4cccc(Oc5ccccc5)c4)C(=O)[C@@H]3[C@@H]2[C@H](O)[C@@H]2O[C@H]12`, the activity, negative = inhibition was 4.88% [at 11.4 µM] (inactive). On to `CN(C)C(=O)Oc1cccc([N+](C)(C)C)c1`, for which the AC50 entry is “inactive”.

Turning to `COc1ccc(NC(=O)COc2ccc(CNCCCN3CCOCC3)cc2OC)cc1`, the AC50 result is “inactive”. On to `Cn1ccc2cc3c(cc21)CCN3C(=O)Nc1cccnc1`, for which the AC50 result is “inactive”. For `CCCCc1cc2ccccc2c(OCCN(C)C)n1`, the activity, negative = inhibition is -4.88% [at 25.6 µM] (inactive). On to `COC(=O)[C@@]1(Cc2ccc(F)cc2)[C@H]2c3cc(C(=O)N4CCCC4)n(Cc4ccc(C)c(F)c4F)c3C[C@H]2CN1C(=O)c1ccccc1`, for which the AC50 was 10 µM (active). `Clc1ccccc1-c1nccc(NCCN2CCOCC2)n1`: the activity, negative = inhibition is 29.8% [at 2.29 µM] (inactive). With `CC(=O)Nc1ccc(NC(=O)C2CCN(S(=O)(=O)c3cccc4nonc34)CC2)cc1`, the AC50 entry was “inactive”.

As to `Cc1[nH]nc(Nc2ccccc2)c1[N+](=O)[O-]`, the AC50 is 20 µM (active).

Take `Cc1ccc(/C=C/c2ccc(=O)n(Cc3ccc(Cl)cc3Cl)n2)cc1`: the half-maximal activity concentration (AC50) was 3.16 µM (active). `CCOC(=O)c1ccc(Nc2nc(-c3cccnc3)nc3ccccc23)cc1`: the AC50 was 5.01 µM (active).

Take `COCCNc1ccnc(-c2c(C)noc2C)n1`: the activity, negative = inhibition is 17.7% [at 2.29 µM] (inactive). For the molecule `CCCC[C@@H]1C[C@H]1C(NC(=O)c1ccco1)c1ccc(Cl)cc1` (some centres undefined), the AC50 was 3.98 µM (active). On to `C/C(=N\OC(=O)NC1CCCCC1)c1sc(-c2ccccc2)nc1C`, for which the AC50 is 11.2 µM (active). Same read-out and setting: the value for `CN(C)c1ncc2nc(-c3ccccc3)c(=O)n(CCC#N)c2n1` was “inactive”; that for `NC(=NCc1ccccc1)NC(=O)c1nc(Cl)c(N)nc1N` was “inactive”; that for `COc1ccc(-c2nc3cnc(N(C)C)nc3n(CCc3ccccc3)c2=O)cc1` was “inactive”. `N[C@H](C(=O)O)[C@H](N)C(=O)O`: the activity, negative = inhibition was 17.2% [at 11.4 µM] (inactive).

In the case of `CCN(CC)C(=O)N1CCN(C)CC1`, the activity, negative = inhibition was 14.3% [at 25.6 µM] (inactive). The same measure, in the same setting: the value for `CN(C)Cc1ccccc1-c1nccc(NC2CC2)n1` was 5.88% [at 2.29 µM] (inactive). On to `C=CCOc1ccc(CNC(C)(C)CO)cc1OC`, for which the AC50 result was “inactive”.

The record behind these values is PubChem BioAssay AID1851 (National Center for Advancing Translational Sciences (NCATS), 2009).
